About 83,000 compounds went through this panel and 20% of them were active in at least one assay; those are over-represented in the sample as a whole.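 The endpoint reported here, percent growth, reads 100 for growth as untreated, 0 for no net growth and -100 for all cells dead.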 A number with no mark means an inactive call. Calls of active or inactive are those of the source. How the source made its calls: active means growth percent below 10; inactive means the rest.
Key:
Assay in all cases: NCI-60 one-dose screen, 48 h (100 = growth as untreated, 0 = no growth, -100 = all killed)
Settings in all cases: 10 µM unless noted
DU-145 prostate = test system: DU-145 prostate
K-562 leukemia = test system: K-562 leukemia
MALME-3M melanoma = test system: MALME-3M melanoma
MDA-MB-231 breast = test system: MDA-MB-231 breast
RXF 393 renal = test system: RXF 393 renal
SF-268 CNS = test system: SF-268 CNS
SF-295 CNS = test system: SF-295 CNS
SF-539 CNS = test system: SF-539 CNS
UACC-257 melanoma = test system: UACC-257 melanoma
M14 melanoma = test system: M14 melanoma

SMILES | growth (DU-145 prostate) | growth (K-562 leukemia) | growth (MALME-3M melanoma) | growth (MDA-MB-231 breast) | growth (RXF 393 renal) | growth (SF-268 CNS) | growth (SF-295 CNS) | growth (SF-539 CNS) | growth (UACC-257 melanoma) | growth (M14 melanoma)
Fc1ccc(Cn2cc(CSc3nc4ccccc4o3)nn2)cc1 | 108% | 95.3% | 107% | 97.1% | 105% | 95.4% | 97% | 100% | 105% | 97%
O=C(Oc1ccc(CCl)cc1)c1ccccc1 | -92.9% (active) | -37.5% (active) | -69.3% (active) | -82% (active) | -90.5% (active) | -79.3% (active) | -92.5% (active) | -87.6% (active) | -67.4% (active) | -82.7% (active)
CCCn1nc(C(=O)N(C)Cc2ccccc2)c2c1CCC(N1CCc3ccccc31)C2 (stereo not given) | 109% | 86.7% | 112% | 108% | 90.3% | 96.4% | 92.1% | 104% | 109% | 99%
COc1ccc2c(c1)c(-c1nc(-c3c[nH]c4ncccc34)cs1)cn2CCCN1CCOCC1 | 41.5% | -5.12% (active) | 5.55% (active) | 9.85% (active) | -9.75% (active) | 43.9% | -34.4% (active) | 33.6% | 49.9% | 10%
CCN(CC)CCN1C(=O)c2cccc3c(/C=C/CN4C(=O)c5cccc6cccc(c56)C4=O)ccc(c23)C1=O | 106% | 19.7% | 91.9% | 95.5% | 74.2% | 93.5% | 108% | 92.5% | 109% | 105%
O=C(/C=C/c1cccc(Cl)c1Cl)Nc1ncc(Cc2ccccc2Cl)s1 | 53.3% | 13.4% | 62.1% | 75% | 37.8% | 82.2% | 21.4% | 11.5% | 78.1% | 12.5%
COc1ccc(/C(C)=C(\c2ccc(Cl)cc2)c2ccc(OCCN3CCCCC3)cc2)cc1 | 78.8% | 3.68% (active) | 35.1% | 45.7% | 33.5% | 59.2% | 7.09% (active) | 43.9% | 1.77% (active) | 4.01% (active)
CCCCNC(=O)c1cc([N+](=O)[O-])cc(C2CCCCC2)c1O | 57.6% | 28.2% | 1.91% (active) | 31.4% | 42% | 43.9% | 15.9% | 47.9% | 24.6% | 44.4%
O=C(Nc1ncccc1OCc1ccccc1)NC1CCCCCC1 | 92% | 70.6% | 90.2% | 90.1% | 106% | 92.3% | 85.4% | 98.2% | 105% | 95.3%
C#CC#CC#CC#CC#CC#CC#CC#CC[C@@H]1OC[C@@H](COC(=O)O[C@@H](C(=O)O[C@H]2C[C@@]3(O)[C@@H](OC(=O)c4ccccc4)[C@@H]4[C@]5(OC(C)=O)CO[C@@H]5C[C@H](O)[C@@]4(C)C(=O)[C@H](OC(C)=O)C(=C2C)C3(C)C)[C@@H](NC(=O)c2ccccc2)c2ccccc2)O1 | 102% | 7.18% (active) | 37.4% | 5.64% (active) | -12.3% (active) | 94.5% | 0.0837% (active) | -8.27% (active) | 95.5% | -6.06% (active)
N#Cc1cccc(C2C3=C(COC3=O)N(CCO)c3cc4c(cc32)CCC4)c1 (stereo not given) | 3.87% (active) | 8.48% (active) | 48.2% | 32.4% | 35.5% | 30.4% | -7.01% (active) | -10.1% (active) | 69.4% | 2.59% (active)
C=C1C(=O)O[C@H]2[C@H]1CC/C(COC(=O)CSCSCC(=O)OC/C1=C/CC[C@@]3(C)O[C@H]3[C@H]3OC(=O)C(=C)[C@@H]3CC1)=C\CC[C@@]1(C)O[C@@H]21 | 28.3% | 3.55% (active) | -4.65% (active) | -27.9% (active) | -86.7% (active) | 20.7% | 70.3% | 3.58% (active) | 34.1% | 4.26% (active)
C/C(=N\O)c1ccc(NC(=O)CSc2nnc(-c3cc(-c4ccc(S(N)(=O)=O)cc4)nc4ccccc34)n2-c2ccccc2)cc1 | 80.3% | 43% | 80% | 74.3% | 83.9% | 60.3% | 92.2% | 76.4% | 87.3% | 74.4%
CCc1ccc(CCC(=O)Nc2ncc(Cc3cc(Cl)ccc3Cl)s2)o1 | 18.5% | 9.71% (active) | 43.5% | 28.6% | -32.5% (active) | 60.9% | 6.84% (active) | -6.72% (active) | 69.9% | 6.6% (active)
C=C1C(=O)O[C@H]2[C@H]1CC/C(Cn1cc(CCC)nn1)=C\CC[C@@]1(C)O[C@@H]21 | 28.7% | 4.94% (active) | 4.68% (active) | 12.2% | -70.2% (active) | 67.9% | 71.6% | -25% (active) | 19.1% | 12.1%
NC(=O)c1cccc([C@@H]2O[C@H](CO)[C@@H](O)[C@H]2O)c1 | 66.5% | 27% | 103% | 55.5% | 73.3% | 48% | 65.7% | 14.4% | 97.7% | 17.1%
CCOC(=O)CC1CSC(Nc2ccccc2)=N1 (stereo not given) | 103% | 96.4% | 102% | 105% | 114% | 98.7% | 104% | 105% | 97.9% | 103%
COc1ccc(C2=CN3CC=CC3CC2=O)cc1 (stereo not given) | 98.9% | 98.4% | 81.6% | 105% | 110% | 98.2% | 93.3% | 95% | 92.9% | 106%
Cc1ccc(C=C2C(=O)NC(=O)NC2=O)cc1 | 108% | 86.1% | 101% | 118% | 113% | 100% | 104% | 111% | 94% | 101%
COc1ccc(CCN2C(=O)/C(=C/c3ccc(C4Oc5ccccc5C5CC(c6ccccc6)=NN54)cc3)SC2=S)cc1 (stereo not given) | 110% | 100% | 102% | 92.3% | 107% | 99.2% | 105% | 98.5% | 109% | 102%
CCSc1oc(C)nc1[P+](c1ccccc1)(c1ccccc1)c1ccccc1 | 29.5% | 19.8% | 31.1% | 49.1% | 50.9% | 25% | 35.1% | 59.1% | 11.8% | 33.1%
COc1ccc(/C=C2\CN(C(=O)C(Cl)Cl)C/C(=C\c3ccc(OC)cc3)C2=O)cc1 | -11.2% (active) | 2.32% (active) | -33.9% (active) | 3.8% (active) | -68.2% (active) | 23.6% | -25.1% (active) | -40% (active) | 22.8% | -39% (active)
Cc1ccc(-c2nc3nc(-c4ccccc4)nc(N4CCCN(S(C)(=O)=O)CC4)c3o2)cc1 | 57.1% | 84.5% | 55.5% | 73.5% | 19.4% | 76% | 87.4% | 30.7% | 75.4% | 70.9%
CCN1C(=O)N(CC)C2Nn3c(s/c(=C\c4ccccc4Br)c3=O)=NC21 (stereo not given) | 13.6% | 10.7% | 59.5% | 19.7% | 28.4% | 50.1% | 25.2% | -20.1% (active) | 46.1% | 9.07% (active)
O=C(O)c1ccc(-c2ccc(/C=N/Nc3nc(Nc4ccccc4)nc(N4CCCCC4)n3)o2)cc1 | 66.7% | 67.5% | 59% | 96.5% | 65.4% | 71.7% | -21.9% (active) | 75.2% | 93.9% | 83.1%
CN(C)c1ccc(-c2ccc3c(c2)c(-c2ccccc2)nc(=O)n3C)cn1 | 69.7% | 3.37% (active) | 62.6% | 50.4% | 61.3% | 46.2% | 31.3% | 14.2% | 57.5% | 20.7%

— PubChem BioAssay (NCI)
